# Source: PubChem
# MCF10A rereplic – DNA re-replication induction in MCF 10a cells; Potency, µM (titrated, usually from 46.1 µM), for the others: top-dose activity, positive = re-replication, most hits filed as activators; MCF 10A DNA re-replication, Hoechst nuclear intensity, 48 h; 350,000 tested, 2.9% active; further: potency means the concentration at half of the fitted maximal effect; % of control where 0% means no effect; nearly all actives have a fitted effect of over 50% in size
# KB-3-1 tox – KB-3-1 parental cell cytotoxicity. KB-3-1 viability, CellTiter-Glo ATP luminescence, 72 h. Potency, µM (top dose mostly 46.1 µM), actives largely listed as cytotoxic. 400,000 tested, 1.4% active. AID 1347075; further: potency means the concentration at half of the fitted maximal effect; on the % scale 0 is the no-effect control and ±100 the full control effect; nearly all actives have a fitted effect of over 60% in size
#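 Using CellTiter-Glo luminescence, growth of non-resistant KB-3-1 adenocarcinoma cells is assessed 72 h after pin-tool compound addition at 37 °C. Normalized responses across the concentration series yield fitted curves.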
# DRD3 antagonist – D3 dopamine receptor (human) antagonism | D3R cells, DiscoveRx beta-arrestin luminescence, antagonist mode; active compounds read low | max response, negative = inhibition, % | 360,000 tested, 2.5% active | AID 652054; in the data active means max response below about -50%; inconclusive means no clear call, values can overlap the other calls; further: on the % scale 0 is the no-effect control and ±100 the full control effect
# Target sequence (P35462 whole entry, looked up): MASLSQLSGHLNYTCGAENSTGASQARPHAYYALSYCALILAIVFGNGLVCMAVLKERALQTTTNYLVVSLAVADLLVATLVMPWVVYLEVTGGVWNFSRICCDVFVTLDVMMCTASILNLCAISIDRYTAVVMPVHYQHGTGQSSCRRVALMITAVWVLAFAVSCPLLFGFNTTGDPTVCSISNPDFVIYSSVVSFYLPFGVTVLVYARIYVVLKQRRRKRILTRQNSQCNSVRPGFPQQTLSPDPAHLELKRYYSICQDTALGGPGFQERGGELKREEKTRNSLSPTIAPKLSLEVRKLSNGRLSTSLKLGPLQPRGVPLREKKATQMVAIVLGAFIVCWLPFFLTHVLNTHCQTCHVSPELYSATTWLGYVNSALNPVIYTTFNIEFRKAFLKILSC
#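 Cells expressing the human receptor were seeded at 1500 cells/well, incubated overnight at 37 degrees C in 5% CO2, then exposed to library compounds with dopamine controls for 90 minutes at 37 degrees C before luminescent detection.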
# KB-V1 cytotox – kills drug-selected multidrug resistant KB-V1 cells. KB-V1 MDR cells viability, CellTiter-Glo, 72 h. Potency, µM (top dose mostly 46.1 µM), actives largely listed as cytotoxic. 400,000 tested, 3.4% active; further: potency means the concentration at half of the fitted maximal effect; on the % scale 0 is the no-effect control and ±100 the full control effect; nearly all actives have a fitted effect of over 60% in size
#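 qHTS viability screen in drug-selected KB-V1 MDR cells: 72 h compound treatment at 37 degrees C, ATP luminescence end point.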
# SW480 rereplic – inducers of DNA re-replication in SW480 colon cancer cells | SW480 DNA re-replication, Hoechst DNA content imaging, 48 h | Potency, µM (highest dose often 46.1 µM), inactives show top-dose re-replication activation, actives largely listed as activators | 340,000 tested, 1.8% active | AID 624297; further: potency means the concentration at half of the fitted maximal effect; % of control where 0% means no effect; nearly all actives have a fitted effect of over 55% in size
#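 Compounds, transferred as 23 nL by pin tool, were incubated with cells for 48 hr; DNA content per nucleus was then quantified by Hoechst staining and fluorescence plate imaging.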
# D3 ag – activates the human D3 dopamine receptor; D3R DiscoveRx beta-arrestin cells, luminescence, 90 min; max activation, %; 410,000 tested, 0.58% active; in the data active means max activation above about 30%; further: 0% is about no effect
#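 Agonist mode: compounds and dopamine controls were applied to plated cells for 90 min at 37 degrees C after an overnight attachment at 1500 cells/well. Luminescent read-out followed 30 - 60 minutes at room temperature with DiscoveRx detection reagent.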
# Numbers without * were called inactive; i = inactive; ? = inconclusive; nt = no result shown; [ ] = another dose, or the depositor's remark. Only some compounds are listed: those with a hit (about 8.9% of all), similar ones and a draw of the others. Unless noted, the call rests on the fitted dose curve; in most records, active means well fitted curve in the direction sought with a large enough effect; inconclusive means small, poorly fitted or top-dose-only effect, or another doubt; inactive means no such curve, though single readings can be large; an effect the other way counts as inactive or inconclusive.
SMILES,MCF10A rereplic,KB-3-1 tox,DRD3 antagonist,KB-V1 cytotox,SW480 rereplic,D3 ag
Cc1nc2cccnc2n1C1CCN(S(C)(=O)=O)CC1,nt,i,nt,i,nt,4
Cc1ccc(C)c(-n2nnnc2Sc2nnnn2-c2ccccc2)c1,5.8µM*,?,-17,i,9.2µM*,-6
CCCS(=O)(=O)N1CCCC(C(=O)NCCOC)C1 (centres undefined),nt,i,nt,i,nt,1
COc1ccc(-c2ccnc3nc(Sc4ncc(C(F)(F)F)cc4Cl)nn23)cc1,-2%,i,-24,15µM*,6%,-17
O=C(CCC(=O)N1CCN(c2cccc(Cl)c2)CC1)N1CCN(c2ccccc2)CC1,0%,i,1,i,2%,6
CCCN(C(=O)Cn1nc(Cc2ccncc2)c2ccccc2c1=O)c1ccccc1C,nt,nt,nt,nt,nt,-1
Cc1cccc(NC(=O)Nc2ccc(C#N)cc2)n1,15µM*,?,0,?,?,-12
CCC1=NN(C(=O)Cc2ccc(OC)c(OC)c2)C(O)(C(F)(F)F)C1 (centres undefined),-1%,i,34,15µM*,-21%,3
CCN=c1scc(-c2ccco2)n1/N=C/c1ccc(O)cc1,23µM*,i,7,i,3%,1
Cc1ccc(N=CC=C2OC(C)(C)C(C)(C)O2)cc1,16µM*,?,7,i,0.82µM*,-3
COc1ccc(N/C=C\C(=O)c2ccc3c(c2)OCO3)cc1OC,15%,i,14,i,3%,6
COc1ccc(N2CCN(C(=O)C3Cc4ccccc4N3C(C)=O)CC2)cc1 (centres undefined),nt,i,nt,i,nt,-9
COc1cccc(C(=O)CSc2nnnn2C)c1,-5%,i,-64*,i,3%,0
COc1ccc(C)cc1Nc1nc2c(S(=O)(=O)c3cccc(Cl)c3)nnn2c2ccsc12,nt,i,nt,i,nt,4
COc1ccccc1C1C=C(c2ccccc2)Nc2nnnn21 (centres undefined),7.3µM*,13µM*,-18,8.2µM*,?,2
Cc1ccc(-c2n[nH]c(=S)n2C)cc1,-2%,?,7,16µM*,-7%,-13
COC(=O)C1=C(C)NC(C)=C(C(=O)OC)C1c1ccc(OC(=O)c2oc3ccccc3c2C)c(OC)c1,11%,i,-15,i,0.52µM*,-5
COc1cccc(/C=C/c2nc(C#N)c(NCC(C)C)o2)c1,3.3µM*,?,-9,?,21µM*,0
COc1ccccc1/C=C\C=N\n1c(-c2ccc(Cl)cc2)n[nH]c1=S,?,i,-51*,?,-3%,-19
COc1ccc(-c2cc(-c3cccs3)nc3sc(C#N)c(N)c23)cc1,16µM*,i,-13,?,?,-3
CCc1ccc(NC(=O)CSc2nc3c(sc4ccccc43)c(=O)n2CCCOC(C)C)cc1,nt,i,nt,i,nt,-8
COc1ccc(C2=CC(c3sccc3C)n3nnnc3N2)cc1 (centres undefined),?,i,25,i,15%,6
CC(=O)c1cccc(NC(=O)C2Cc3c(-c4cccc(C(C)=O)c4)ccnc3O2)c1 (centres undefined),nt,i,20,21µM*,nt,4
O=C1C(Cc2ccccc2)Nc2ncnc(N3CCOCC3)c2N1Cc1ccc(Br)cc1 (centres undefined),29%,i,-66*,i,-20%,-27
COc1cc(CC(=O)NC2CCCc3ccccc32)cc(OC)c1OC (centres undefined),4%,i,17,?,-4%,-3
SMILES,MCF10A rereplic,KB-3-1 tox,DRD3 antagonist,KB-V1 cytotox,SW480 rereplic,D3 ag
O=C(CCc1ccccn1)NC1CCCc2c1cnn2-c1ccc(F)cc1F (centres undefined),-2%,?,3,21µM*,-4%,-4
Cc1ccc2c(c1)C(=O)C(=O)N2CCCOc1ccccc1C,?,?,?,i,30%,-12
CC(C)N(C(=O)CSc1ccc(S(=O)(=O)N2CCCCC2)cn1)c1ccccc1,5.8µM*,?,-3,i,-10%,-9
CNc1nc(SCc2ccccc2Cl)nc2c1CCCC2,18µM*,i,8,?,0%[9.22 µM],0
COc1cccc(/C=C/C(=O)c2ccc3c(c2)OCO3)c1OC,?,?,10,23µM*,?,2
COCCNC(=S)NC1CC2CCCC(C1)N2Cc1cccs1 (centres undefined),3%,i,?,i,7%,-39
O=C(COC(=O)c1ccc([N+](=O)[O-])o1)NCc1ccccc1,2%,i,?,i,1%,-4
COCCNC(=O)CCSCc1ccccc1F,4.1µM*,i,12,i,?,3
COc1ccc(C(=O)/C(Br)=C/C(=O)O)cc1,21µM*,nt,nt,nt,?,nt
Cc1ccc2onc(CNC(=O)Nc3cc(F)ccc3F)c2c1,nt,i,nt,i,nt,2
CN(CC(=O)NCCN1CCN(Cc2ccccc2)CC1)S(=O)(=O)c1cccc2nsnc12,18%,i,-18,i,-4%,-8
COc1cccc(/C=C2\SC(=S)N(CCC(=O)N3CCCCC3)C2=O)c1,10µM*,?,-11,i,-2%,7
CSc1ccccc1NC(=O)CN(Cc1ccccc1)S(C)(=O)=O,12%,i,22,21µM*,4%,-1
Cc1ccn2c(Nc3ccc4c(c3)OCCO4)c(-c3ccc(C)o3)nc2c1,nt,i,nt,i,nt,1
Cc1cn(C)c(CC(=O)NCc2cccc(Cl)c2)c1C(=O)O,nt,i,nt,?,nt,1
O=C(NCC(c1ccc2c(c1)OCO2)N1CCN(c2ccccc2)CC1)c1ccc(F)c(F)c1 (centres undefined),nt,i,nt,i,nt,-21
COc1ccc(Cc2nnc(NCCO)[nH]c2=O)cc1,1%,i,6,?,-19%,33*
O=C(COc1ccccc1Cc1ccccc1)Nc1cccc(S(=O)(=O)N2CCOCC2)c1,-1%,?,2,5.2µM*,7%,3
O=C(CSc1nc(-c2ccccc2)no1)N1CCN(c2ccc(F)cc2)CC1,nt,i,nt,i,nt,-12
